# Key:
# Test in all cases: DAPPL (digital affinity profiling via proximity ligation, sequencing); 10 mM Tris-HCl pH 7.5, 50 mM NaCl, 1 mM DTT, 4% glycerol, room temperature, 30 min; GST-TFs on glutathione beads, 16-mer random dsDNA library, 0.1% formaldehyde crosslink after washing; high values mean tight binding
# [1] = biological target: T1, FLI1 (Homo sapiens, UniProt Q01543 1-452); conditions: protein: recombinant; tags: N-terminal GST; dsDNA, one strand shown
# T1 sequence: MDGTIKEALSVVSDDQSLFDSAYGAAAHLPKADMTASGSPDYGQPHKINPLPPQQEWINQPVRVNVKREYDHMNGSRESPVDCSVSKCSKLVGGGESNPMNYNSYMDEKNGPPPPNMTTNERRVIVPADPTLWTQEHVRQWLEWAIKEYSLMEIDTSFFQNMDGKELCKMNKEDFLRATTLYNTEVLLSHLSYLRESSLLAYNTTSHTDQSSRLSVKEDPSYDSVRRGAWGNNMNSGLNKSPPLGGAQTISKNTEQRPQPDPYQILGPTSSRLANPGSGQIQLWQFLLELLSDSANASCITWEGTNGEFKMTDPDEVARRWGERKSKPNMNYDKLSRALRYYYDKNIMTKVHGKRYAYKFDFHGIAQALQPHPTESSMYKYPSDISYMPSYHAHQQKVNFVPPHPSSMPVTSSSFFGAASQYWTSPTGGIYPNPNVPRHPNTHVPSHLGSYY
# In short: (§1)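 The binding signal reported is, for every hexamer, its read frequency for a factor over its read frequency for the tag-only sample. Reads came from pools of yeast-expressed, GST-fused human transcription factors on glutathione beads, barcoded with DNA and mixed with that sample, which were incubated with 200 nmole of a random double-stranded 16-mer DNA library in Tris/NaCl/DTT/glycerol buffer at room temperature for 30 min. After washing, the pools were crosslinked with 0.1% formaldehyde, proximity-ligated with BsaI/T4 ligase for 1 h at 37 °C, PCR-amplified and sequenced on an Illumina NextSeq500.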
# [2] = biological target: T2, ELK1 (Homo sapiens, UniProt P19419 1-428); conditions: protein: recombinant; tags: N-terminal GST; dsDNA, one strand shown
# T2 sequence: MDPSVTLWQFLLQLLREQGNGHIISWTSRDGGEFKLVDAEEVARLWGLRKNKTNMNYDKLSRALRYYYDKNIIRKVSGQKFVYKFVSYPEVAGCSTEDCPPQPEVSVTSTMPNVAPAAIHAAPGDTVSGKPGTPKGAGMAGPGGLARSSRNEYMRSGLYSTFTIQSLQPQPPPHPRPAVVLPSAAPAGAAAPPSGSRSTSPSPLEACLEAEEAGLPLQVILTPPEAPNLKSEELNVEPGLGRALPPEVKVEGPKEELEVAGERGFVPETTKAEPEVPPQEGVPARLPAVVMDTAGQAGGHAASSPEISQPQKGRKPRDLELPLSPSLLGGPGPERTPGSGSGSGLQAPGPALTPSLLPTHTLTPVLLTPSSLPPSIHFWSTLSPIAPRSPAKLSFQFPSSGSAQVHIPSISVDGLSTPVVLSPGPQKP
# In short: as §1
# [3] = biological target: T3, GABPA (Homo sapiens, UniProt Q06546 1-454); conditions: protein: recombinant; tags: N-terminal GST; dsDNA, one strand shown
# T3 sequence: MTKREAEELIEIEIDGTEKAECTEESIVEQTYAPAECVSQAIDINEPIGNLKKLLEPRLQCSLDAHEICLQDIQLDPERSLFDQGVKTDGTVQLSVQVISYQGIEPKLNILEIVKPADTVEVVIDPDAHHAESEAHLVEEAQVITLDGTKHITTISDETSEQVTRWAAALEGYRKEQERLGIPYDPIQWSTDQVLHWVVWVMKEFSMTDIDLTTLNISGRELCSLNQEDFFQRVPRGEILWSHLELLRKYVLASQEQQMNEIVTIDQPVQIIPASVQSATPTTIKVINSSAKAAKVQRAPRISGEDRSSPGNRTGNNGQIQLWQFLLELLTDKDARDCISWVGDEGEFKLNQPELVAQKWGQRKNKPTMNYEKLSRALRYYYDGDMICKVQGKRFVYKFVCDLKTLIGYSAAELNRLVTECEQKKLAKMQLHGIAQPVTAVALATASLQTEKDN
# In short: as §1
# [4] = biological target: T4, ERG (Homo sapiens, UniProt P11308 1-479); conditions: protein: recombinant; tags: N-terminal GST; dsDNA, one strand shown
# T4 sequence: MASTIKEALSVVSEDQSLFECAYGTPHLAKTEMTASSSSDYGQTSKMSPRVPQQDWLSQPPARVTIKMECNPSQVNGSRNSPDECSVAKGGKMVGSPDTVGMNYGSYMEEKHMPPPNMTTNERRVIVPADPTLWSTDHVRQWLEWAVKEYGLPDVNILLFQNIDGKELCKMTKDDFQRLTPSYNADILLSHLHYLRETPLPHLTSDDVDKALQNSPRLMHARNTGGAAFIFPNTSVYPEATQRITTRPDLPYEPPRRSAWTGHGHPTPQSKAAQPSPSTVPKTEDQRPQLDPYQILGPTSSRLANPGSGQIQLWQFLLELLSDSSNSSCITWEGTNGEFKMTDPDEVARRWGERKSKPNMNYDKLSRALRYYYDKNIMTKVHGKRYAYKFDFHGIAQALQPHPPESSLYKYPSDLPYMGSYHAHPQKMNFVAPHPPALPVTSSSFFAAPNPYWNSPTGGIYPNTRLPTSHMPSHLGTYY
# In short: as §1
# [5] = biological target: ELF1 (Homo sapiens, UniProt P32519 1-619); conditions: protein: recombinant; tags: N-terminal GST; dsDNA, one strand shown
# In short: as §1
# [6] = biological target: T5, EHF (Homo sapiens, UniProt Q9NZC4 1-300); conditions: protein: recombinant; tags: N-terminal GST; dsDNA, one strand shown
# T5 sequence: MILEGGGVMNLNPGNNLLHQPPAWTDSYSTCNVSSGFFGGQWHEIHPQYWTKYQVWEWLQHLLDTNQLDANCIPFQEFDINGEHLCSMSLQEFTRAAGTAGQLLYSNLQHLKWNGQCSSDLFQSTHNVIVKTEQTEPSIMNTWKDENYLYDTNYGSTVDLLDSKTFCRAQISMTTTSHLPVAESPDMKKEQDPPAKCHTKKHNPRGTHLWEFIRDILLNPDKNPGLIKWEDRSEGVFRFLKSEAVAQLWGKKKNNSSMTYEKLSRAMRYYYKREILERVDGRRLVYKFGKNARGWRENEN
# In short: as §1
# [7] = biological target: SPI1 (Homo sapiens, UniProt P17947 1-270); conditions: protein: recombinant; tags: N-terminal GST; dsDNA, one strand shown
# In short: as §1
# [8] = biological target: SPIB (Homo sapiens, UniProt Q01892 1-262); conditions: protein: recombinant; tags: N-terminal GST; dsDNA, one strand shown
# In short: as §1
# [9] = biological target: T6, ELK3 (Homo sapiens, UniProt P41970 1-407); conditions: protein: recombinant; tags: N-terminal GST; dsDNA, one strand shown
# T6 sequence: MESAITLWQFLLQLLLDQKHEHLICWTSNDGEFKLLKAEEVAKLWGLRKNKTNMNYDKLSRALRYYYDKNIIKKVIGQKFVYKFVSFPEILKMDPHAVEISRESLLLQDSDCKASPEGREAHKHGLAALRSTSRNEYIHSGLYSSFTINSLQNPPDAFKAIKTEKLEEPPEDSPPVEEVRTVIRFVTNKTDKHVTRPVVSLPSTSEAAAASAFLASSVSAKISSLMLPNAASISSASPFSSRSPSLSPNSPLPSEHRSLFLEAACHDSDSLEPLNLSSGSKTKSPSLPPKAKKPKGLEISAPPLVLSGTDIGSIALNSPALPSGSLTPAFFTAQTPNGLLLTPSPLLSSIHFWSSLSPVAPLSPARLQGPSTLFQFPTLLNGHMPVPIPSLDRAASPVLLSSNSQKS
# In short: as §1
# [10] = biological target: T7, FEV (Homo sapiens, UniProt Q99581 1-238); conditions: protein: recombinant; tags: N-terminal GST; dsDNA, one strand shown
# T7 sequence: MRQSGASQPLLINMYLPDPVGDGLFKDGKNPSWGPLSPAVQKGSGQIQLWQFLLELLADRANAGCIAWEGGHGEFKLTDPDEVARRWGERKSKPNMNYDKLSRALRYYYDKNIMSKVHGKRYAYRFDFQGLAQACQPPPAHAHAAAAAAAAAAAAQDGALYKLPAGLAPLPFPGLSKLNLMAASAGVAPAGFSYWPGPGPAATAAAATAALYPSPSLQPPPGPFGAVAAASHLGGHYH
# In short: as §1
# [11] = biological target: ETV5 (Homo sapiens, UniProt P41161 1-510); conditions: protein: recombinant; tags: N-terminal GST; dsDNA, one strand shown
# In short: as §1
# [12] = biological target: HSF1 (Homo sapiens, UniProt Q00613 1-529); conditions: protein: recombinant; tags: N-terminal GST; chain copies: 3; dsDNA, one strand shown
# In short: as §1
# [13] = biological target: T8, SPIC (Homo sapiens, UniProt Q8N5J4 1-248); conditions: protein: recombinant; tags: N-terminal GST; dsDNA, one strand shown
# T8 sequence: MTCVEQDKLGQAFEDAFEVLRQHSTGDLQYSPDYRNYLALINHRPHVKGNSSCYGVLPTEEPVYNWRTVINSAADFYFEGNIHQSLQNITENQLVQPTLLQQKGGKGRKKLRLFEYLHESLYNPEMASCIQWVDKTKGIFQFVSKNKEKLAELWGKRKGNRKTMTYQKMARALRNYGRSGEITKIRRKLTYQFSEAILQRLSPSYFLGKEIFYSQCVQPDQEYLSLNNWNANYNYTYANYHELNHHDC
# In short: as §1
# [14] = biological target: ELF4 (Homo sapiens, UniProt Q99607 1-663); conditions: protein: recombinant; tags: N-terminal GST; dsDNA, one strand shown
# In short: as §1
# [15] = biological target: T9, ELK4 (Homo sapiens, UniProt P28324-2 1-405); conditions: protein: recombinant; tags: N-terminal GST; dsDNA, one strand shown
# T9 sequence: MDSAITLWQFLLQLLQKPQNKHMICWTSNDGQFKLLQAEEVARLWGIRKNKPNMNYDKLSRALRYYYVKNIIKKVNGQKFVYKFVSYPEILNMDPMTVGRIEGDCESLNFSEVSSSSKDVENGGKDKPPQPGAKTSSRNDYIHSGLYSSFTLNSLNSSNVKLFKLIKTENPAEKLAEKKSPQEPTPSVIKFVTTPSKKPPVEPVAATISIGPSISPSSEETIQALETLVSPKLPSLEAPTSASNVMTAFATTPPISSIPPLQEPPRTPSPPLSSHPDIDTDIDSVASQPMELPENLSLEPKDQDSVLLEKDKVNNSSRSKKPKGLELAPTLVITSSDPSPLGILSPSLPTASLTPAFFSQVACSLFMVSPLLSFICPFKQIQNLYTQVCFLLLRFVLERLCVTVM
# In short: as §1
# [16] = biological target: T10, ETV2 (Homo sapiens, UniProt O00321 1-342); conditions: protein: recombinant; tags: N-terminal GST; dsDNA, one strand shown
# T10 sequence: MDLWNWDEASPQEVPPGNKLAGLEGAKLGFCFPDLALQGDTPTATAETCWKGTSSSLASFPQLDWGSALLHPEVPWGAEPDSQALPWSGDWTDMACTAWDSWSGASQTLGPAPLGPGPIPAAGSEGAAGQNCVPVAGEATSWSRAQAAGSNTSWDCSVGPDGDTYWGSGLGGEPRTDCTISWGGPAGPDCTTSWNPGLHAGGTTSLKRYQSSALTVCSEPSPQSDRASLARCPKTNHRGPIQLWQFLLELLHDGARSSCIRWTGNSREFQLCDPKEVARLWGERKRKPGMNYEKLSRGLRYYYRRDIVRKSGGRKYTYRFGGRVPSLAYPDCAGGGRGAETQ
# In short: as §1
# [17] = biological target: T11, ELF3 (Homo sapiens, UniProt P78545 1-371); conditions: protein: recombinant; tags: N-terminal GST; dsDNA, one strand shown
# T11 sequence: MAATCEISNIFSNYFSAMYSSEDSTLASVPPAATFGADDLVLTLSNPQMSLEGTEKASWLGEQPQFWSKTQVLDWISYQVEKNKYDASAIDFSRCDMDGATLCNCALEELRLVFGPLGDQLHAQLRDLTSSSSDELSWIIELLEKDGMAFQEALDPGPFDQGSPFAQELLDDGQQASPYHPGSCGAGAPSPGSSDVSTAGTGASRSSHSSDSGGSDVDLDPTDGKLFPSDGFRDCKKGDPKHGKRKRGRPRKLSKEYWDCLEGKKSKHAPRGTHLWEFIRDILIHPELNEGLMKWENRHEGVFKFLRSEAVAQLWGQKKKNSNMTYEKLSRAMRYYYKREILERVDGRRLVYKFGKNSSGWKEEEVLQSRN
# In short: as §1
# [18] = biological target: CRX (Homo sapiens, UniProt O43186 1-299); conditions: protein: recombinant; tags: N-terminal GST; dsDNA, one strand shown
# In short: as §1
# [19] = biological target: ETV1 (Homo sapiens, UniProt P50549 1-477); conditions: protein: recombinant; tags: N-terminal GST; dsDNA, one strand shown
# In short: as §1
# Chain of CRX (O43186 whole entry): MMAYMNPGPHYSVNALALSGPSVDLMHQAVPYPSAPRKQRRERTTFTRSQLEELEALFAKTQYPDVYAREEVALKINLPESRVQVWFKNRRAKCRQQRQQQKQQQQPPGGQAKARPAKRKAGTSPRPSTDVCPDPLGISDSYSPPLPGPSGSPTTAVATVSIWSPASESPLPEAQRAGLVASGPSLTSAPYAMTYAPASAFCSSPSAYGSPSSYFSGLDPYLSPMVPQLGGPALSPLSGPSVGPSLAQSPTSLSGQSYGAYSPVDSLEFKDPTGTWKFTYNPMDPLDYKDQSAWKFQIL
# Chain of ETV5 (P41161 whole entry): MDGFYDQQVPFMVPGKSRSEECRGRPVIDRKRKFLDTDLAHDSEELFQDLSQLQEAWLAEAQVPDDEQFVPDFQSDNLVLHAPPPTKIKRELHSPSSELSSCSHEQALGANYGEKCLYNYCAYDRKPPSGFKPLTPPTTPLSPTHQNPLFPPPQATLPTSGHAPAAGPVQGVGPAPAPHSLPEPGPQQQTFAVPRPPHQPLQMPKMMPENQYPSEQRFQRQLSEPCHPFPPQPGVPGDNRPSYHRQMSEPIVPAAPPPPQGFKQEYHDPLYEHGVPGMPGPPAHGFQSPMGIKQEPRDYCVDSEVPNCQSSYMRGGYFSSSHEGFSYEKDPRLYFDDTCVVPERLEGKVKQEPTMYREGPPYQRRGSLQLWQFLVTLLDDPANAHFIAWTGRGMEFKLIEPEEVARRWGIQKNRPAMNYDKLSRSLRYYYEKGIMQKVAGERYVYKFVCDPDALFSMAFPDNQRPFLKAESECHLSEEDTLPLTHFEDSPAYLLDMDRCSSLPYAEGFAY
# Chain of HSF1 (Q00613 whole entry): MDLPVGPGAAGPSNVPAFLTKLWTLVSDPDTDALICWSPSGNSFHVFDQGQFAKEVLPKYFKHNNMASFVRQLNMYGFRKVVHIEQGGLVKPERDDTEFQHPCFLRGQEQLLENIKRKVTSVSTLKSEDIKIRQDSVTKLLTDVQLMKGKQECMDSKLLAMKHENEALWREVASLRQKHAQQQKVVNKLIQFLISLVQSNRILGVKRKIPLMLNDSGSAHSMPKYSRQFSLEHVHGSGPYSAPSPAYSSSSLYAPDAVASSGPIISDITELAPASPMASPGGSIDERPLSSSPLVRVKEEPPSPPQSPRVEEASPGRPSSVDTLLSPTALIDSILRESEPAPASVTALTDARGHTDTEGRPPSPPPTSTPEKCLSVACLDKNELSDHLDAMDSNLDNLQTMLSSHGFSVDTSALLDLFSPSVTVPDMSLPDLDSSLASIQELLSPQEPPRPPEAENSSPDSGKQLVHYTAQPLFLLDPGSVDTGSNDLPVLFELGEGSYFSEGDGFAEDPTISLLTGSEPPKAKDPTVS
# Chain of SPIB (Q01892 whole entry): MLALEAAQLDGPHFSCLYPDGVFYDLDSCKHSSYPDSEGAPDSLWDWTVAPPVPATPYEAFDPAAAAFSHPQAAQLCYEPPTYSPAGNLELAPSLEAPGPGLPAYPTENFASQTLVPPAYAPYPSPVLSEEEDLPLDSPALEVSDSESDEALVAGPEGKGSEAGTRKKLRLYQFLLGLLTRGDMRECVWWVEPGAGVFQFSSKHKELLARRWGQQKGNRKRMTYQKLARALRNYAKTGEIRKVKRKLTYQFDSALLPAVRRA
# Chain of ETV1 (P50549 whole entry): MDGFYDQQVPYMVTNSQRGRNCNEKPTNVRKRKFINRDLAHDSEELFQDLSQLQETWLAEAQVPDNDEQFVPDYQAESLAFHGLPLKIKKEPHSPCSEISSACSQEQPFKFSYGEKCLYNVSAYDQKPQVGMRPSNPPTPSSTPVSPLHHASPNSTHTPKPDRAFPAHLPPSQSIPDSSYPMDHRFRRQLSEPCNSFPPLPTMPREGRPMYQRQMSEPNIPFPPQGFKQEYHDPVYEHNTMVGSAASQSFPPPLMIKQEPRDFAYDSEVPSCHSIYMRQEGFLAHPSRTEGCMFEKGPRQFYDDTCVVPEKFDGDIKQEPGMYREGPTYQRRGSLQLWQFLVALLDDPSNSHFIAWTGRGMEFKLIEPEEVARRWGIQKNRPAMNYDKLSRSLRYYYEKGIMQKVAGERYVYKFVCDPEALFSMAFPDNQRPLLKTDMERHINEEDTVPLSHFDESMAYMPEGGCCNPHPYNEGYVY
# Chain of ELF1 (P32519 whole entry): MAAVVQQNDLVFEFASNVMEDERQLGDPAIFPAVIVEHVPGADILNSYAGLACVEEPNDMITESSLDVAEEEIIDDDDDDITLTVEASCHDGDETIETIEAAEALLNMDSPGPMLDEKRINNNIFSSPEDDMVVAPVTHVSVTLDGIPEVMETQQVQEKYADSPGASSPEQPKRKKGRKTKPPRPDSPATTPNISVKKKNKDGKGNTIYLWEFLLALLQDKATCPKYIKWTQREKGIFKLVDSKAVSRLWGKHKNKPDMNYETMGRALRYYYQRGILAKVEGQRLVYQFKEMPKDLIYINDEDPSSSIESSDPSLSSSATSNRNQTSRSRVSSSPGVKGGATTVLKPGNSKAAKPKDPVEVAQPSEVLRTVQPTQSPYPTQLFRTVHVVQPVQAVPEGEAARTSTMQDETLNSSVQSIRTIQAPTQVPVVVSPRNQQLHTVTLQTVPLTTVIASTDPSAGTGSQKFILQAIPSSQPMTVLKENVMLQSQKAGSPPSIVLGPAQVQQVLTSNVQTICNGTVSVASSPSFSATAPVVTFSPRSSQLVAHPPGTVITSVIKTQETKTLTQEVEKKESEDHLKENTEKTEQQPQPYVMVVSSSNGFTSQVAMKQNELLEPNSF
# Chain of ELF4 (Q99607 whole entry): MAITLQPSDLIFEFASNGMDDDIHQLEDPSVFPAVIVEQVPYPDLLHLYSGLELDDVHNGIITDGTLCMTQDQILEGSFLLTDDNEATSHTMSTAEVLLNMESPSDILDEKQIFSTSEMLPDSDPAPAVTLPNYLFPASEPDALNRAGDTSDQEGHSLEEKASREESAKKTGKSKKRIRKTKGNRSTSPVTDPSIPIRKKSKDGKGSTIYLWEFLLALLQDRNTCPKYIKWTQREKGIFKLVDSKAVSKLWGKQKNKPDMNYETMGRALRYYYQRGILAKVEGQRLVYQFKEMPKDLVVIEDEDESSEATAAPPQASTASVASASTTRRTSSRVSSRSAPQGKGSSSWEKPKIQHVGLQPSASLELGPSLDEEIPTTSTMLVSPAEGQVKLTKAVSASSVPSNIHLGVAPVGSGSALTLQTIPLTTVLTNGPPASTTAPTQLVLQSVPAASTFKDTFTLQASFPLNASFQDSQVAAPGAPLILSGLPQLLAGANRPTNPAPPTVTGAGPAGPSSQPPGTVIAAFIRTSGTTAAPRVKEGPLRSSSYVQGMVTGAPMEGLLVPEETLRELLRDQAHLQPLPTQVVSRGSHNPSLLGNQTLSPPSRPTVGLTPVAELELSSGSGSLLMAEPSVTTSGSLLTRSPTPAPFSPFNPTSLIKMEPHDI
sequence,measurement,setting,value
ATTGTA,binding signal,[1],"1.22 fold enrichment (6-mer frequency, TF over GST control)"
same,binding signal,[2],"1.33 fold enrichment (6-mer frequency, TF over GST control)"
same,binding signal,[3],"1.17 fold enrichment (6-mer frequency, TF over GST control)"
same,binding signal,[4],"1.19 fold enrichment (6-mer frequency, TF over GST control)"
same,binding signal,[5],"1.24 fold enrichment (6-mer frequency, TF over GST control)"
same,binding signal,[6],"1.22 fold enrichment (6-mer frequency, TF over GST control)"
same,binding signal,[7],"1.09 fold enrichment (6-mer frequency, TF over GST control)"
same,binding signal,[8],"1.24 fold enrichment (6-mer frequency, TF over GST control)"
same,binding signal,[9],"1.27 fold enrichment (6-mer frequency, TF over GST control)"
same,binding signal,[10],"1.19 fold enrichment (6-mer frequency, TF over GST control)"
same,binding signal,[11],"1.19 fold enrichment (6-mer frequency, TF over GST control)"
same,binding signal,[12],"1.16 fold enrichment (6-mer frequency, TF over GST control)"
same,binding signal,[13],"1.18 fold enrichment (6-mer frequency, TF over GST control)"
same,binding signal,[14],"1.24 fold enrichment (6-mer frequency, TF over GST control)"
same,binding signal,[15],"1.21 fold enrichment (6-mer frequency, TF over GST control)"
same,binding signal,[16],"1.29 fold enrichment (6-mer frequency, TF over GST control)"
same,binding signal,[17],"1.17 fold enrichment (6-mer frequency, TF over GST control)"
same,binding signal,[18],"1.28 fold enrichment (6-mer frequency, TF over GST control)"
same,binding signal,[19],"1.21 fold enrichment (6-mer frequency, TF over GST control)"
